# According to ChEMBL document CHEMBL3988442, “University of Dundee, Small-Polar-MMV Screening Library” (2021):
# For some assays here: Potency and affinity values are given separately.
# Legend:
# Set-up in all cases: scale not given: direction of the effect not stated beside the values
# [1] = target: Protein translocase subunit SecA (Escherichia coli (strain K12)) (UniProt P10408); experiment: Assay to Identify E. coli SecA ATPase Inhibitors; assay type: functional; details: 30 µM
# [2] = target: T1, Ubiquitin-activating enzyme e1, putative (Leishmania donovani (strain BPK282A1)) (UniProt E9BSI1); experiment: Leishmania donovani Ubiquitin Activating Enzyme (LdE1); assay type: functional; details: 30 µM
# T1 sequence (whole entry): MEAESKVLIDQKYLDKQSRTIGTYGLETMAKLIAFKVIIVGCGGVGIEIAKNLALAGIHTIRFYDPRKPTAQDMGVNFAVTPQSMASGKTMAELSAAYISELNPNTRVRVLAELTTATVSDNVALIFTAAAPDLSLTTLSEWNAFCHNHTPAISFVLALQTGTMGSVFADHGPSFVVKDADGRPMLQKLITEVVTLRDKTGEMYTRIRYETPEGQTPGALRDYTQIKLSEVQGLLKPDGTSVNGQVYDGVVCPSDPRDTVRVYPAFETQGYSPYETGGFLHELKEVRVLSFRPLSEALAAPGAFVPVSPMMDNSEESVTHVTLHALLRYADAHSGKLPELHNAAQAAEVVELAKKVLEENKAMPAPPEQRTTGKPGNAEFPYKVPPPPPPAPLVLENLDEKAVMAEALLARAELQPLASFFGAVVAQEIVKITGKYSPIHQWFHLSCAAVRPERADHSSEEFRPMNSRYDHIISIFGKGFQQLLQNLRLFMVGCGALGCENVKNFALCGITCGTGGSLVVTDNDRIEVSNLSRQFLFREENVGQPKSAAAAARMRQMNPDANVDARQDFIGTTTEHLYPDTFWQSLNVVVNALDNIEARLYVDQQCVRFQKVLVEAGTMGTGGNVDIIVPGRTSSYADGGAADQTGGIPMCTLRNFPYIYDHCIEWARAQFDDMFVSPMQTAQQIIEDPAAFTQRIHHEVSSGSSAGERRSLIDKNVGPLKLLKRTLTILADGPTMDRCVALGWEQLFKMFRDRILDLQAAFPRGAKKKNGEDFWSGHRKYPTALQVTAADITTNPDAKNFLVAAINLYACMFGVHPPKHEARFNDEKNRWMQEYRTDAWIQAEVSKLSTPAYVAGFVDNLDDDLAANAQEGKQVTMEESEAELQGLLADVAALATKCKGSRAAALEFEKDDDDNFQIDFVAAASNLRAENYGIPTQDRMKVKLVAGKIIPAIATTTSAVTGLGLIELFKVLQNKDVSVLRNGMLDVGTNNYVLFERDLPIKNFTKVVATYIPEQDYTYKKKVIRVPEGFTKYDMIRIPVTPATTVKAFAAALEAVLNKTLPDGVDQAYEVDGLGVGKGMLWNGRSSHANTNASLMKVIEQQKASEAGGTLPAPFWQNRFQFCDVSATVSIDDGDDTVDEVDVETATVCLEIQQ
# [3] = target: T2, Aspartate--tRNA(Asp/Asn) ligase (Mycobacterium tuberculosis (strain ATCC 25618 / H37Rv)) (UniProt P9WFW3); experiment: Assay for Asp RNA synthetase-1 from Mycobacterium tuberculosis; assay type: functional; details: 30 µM; further: in the data most compounds retested in dose-response had high values
# T2 sequence (whole entry): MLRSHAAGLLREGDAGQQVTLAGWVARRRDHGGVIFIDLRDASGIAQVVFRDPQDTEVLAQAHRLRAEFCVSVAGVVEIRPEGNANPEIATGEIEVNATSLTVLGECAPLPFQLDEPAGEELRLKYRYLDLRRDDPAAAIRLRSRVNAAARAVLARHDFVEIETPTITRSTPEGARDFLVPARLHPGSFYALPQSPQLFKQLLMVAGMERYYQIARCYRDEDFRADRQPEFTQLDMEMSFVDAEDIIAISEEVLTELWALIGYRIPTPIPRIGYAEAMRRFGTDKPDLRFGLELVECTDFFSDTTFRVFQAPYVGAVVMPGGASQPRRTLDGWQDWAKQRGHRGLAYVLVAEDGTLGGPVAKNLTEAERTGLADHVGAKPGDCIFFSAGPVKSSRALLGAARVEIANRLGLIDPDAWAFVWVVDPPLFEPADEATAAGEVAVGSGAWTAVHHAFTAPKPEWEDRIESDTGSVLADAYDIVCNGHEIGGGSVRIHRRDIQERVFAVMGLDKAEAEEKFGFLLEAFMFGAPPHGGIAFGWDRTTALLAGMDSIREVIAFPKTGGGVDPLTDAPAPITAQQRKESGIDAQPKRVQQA
# [4] = target: Sialic acid-binding Ig-like lectin 9 (Homo sapiens) (UniProt Q9Y336); experiment: Hs-Siglec9 ALPHAscreen SOP 20170721; details: 10 µM
# Sialic acid-binding Ig-like lectin 9 (Homo sapiens), sequence (Q9Y336 whole entry): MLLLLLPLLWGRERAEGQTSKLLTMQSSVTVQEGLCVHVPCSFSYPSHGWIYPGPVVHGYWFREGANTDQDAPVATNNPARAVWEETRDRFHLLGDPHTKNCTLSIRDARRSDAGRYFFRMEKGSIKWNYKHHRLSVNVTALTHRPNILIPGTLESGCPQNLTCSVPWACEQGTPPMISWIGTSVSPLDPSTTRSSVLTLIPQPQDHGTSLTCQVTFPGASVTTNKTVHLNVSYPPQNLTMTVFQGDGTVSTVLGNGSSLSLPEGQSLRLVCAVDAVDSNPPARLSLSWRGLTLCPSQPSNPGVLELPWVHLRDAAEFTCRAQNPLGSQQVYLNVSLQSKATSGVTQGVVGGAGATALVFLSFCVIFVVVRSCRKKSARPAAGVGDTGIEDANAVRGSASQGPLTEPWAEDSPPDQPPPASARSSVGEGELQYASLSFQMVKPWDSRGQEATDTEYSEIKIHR
# Trypanosoma cruzi = experiment: Trypanosoma cruzi phosphomannomutase and mannose-1-phosphate guanylyltransferase assay; assay type: functional; details: 10 µM
# [5] = target: T3, Arginase-2, mitochondrial (Homo sapiens) (UniProt P78540); experiment: in vitro enzyme assay to detect the production of urea directly proportional to the activity of Arginase II; assay type: functional; details: 33.3 µM; further: in the data most compounds retested in dose-response had high values
# T3 sequence (whole entry): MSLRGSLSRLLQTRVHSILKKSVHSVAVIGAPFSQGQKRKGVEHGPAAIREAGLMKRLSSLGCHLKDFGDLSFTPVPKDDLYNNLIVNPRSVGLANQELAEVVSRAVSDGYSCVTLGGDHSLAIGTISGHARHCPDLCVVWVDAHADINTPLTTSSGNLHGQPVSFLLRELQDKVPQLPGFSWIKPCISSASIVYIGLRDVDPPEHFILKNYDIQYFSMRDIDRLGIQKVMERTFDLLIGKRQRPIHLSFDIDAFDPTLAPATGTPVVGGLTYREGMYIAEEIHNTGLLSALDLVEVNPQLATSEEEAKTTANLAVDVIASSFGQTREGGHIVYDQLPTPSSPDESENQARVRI
# [6] = target: T4, Proteasome subunit beta (Trypanosoma cruzi) (UniProt O96673); experiment: Trypanosoma cruzi proteasome chymotrypsin-like activity (TcProtChymo) assay.; further: in the data most compounds retested in dose-response had high values; assay type: functional; details: 9.37 µM
# T4 sequence (whole entry): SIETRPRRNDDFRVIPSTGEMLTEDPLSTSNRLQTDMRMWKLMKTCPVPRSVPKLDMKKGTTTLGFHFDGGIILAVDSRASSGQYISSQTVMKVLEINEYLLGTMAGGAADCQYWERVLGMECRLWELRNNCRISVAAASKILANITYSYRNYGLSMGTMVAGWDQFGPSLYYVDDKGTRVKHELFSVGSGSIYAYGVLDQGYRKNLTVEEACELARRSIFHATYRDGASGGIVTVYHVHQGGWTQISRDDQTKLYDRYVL
# Homo sapiens = organism: Homo sapiens; experiment: To identify inhibition of the IFN signalling (Jak-Stat) pathway via expression of an eGFP reporter gene under the control of an IFN-stimulated response element (ISRE) containing MxA promoter.; assay type: functional; details: 30 µM
# [7] = target: Shiga toxin 2 (Escherichia coli O157:H7) (UniProt P09385+P09386); experiment: E. coli 0.157:H7 Shiga Toxin SOP - stx2 screening assay; assay type: functional; details: 30 µM
# [8] = target: T5, Tyrosyl-tRNA synthetase, putative (Trypanosoma cruzi (strain CL Brener)) (UniProt Q4DSP6); experiment: Trypanosoma cruzi tyrosyl tRNA synthetase (TcYRS) _High Tyrosine SOP; assay type: functional; details: 30 µM; further: in the data most compounds retested in dose-response had high values
# T5 sequence (whole entry): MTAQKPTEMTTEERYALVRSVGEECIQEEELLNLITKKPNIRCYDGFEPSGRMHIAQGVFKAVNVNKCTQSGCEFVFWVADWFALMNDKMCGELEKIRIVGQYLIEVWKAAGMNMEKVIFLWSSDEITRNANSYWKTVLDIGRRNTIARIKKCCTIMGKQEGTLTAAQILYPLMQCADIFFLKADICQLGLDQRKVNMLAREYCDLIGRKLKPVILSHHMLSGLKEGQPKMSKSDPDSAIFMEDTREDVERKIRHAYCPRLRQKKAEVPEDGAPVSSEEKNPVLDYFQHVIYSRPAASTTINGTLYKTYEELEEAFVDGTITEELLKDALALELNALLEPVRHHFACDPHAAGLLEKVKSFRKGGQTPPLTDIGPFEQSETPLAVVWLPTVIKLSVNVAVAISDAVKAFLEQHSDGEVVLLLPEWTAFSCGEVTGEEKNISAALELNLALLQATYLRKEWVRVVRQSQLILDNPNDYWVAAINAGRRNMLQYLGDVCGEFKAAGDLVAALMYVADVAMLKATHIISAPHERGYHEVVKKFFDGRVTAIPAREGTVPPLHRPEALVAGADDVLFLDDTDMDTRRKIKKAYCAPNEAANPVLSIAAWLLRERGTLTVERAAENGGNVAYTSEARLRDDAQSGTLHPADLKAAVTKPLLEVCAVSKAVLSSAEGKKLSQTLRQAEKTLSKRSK
# [9] = target: T5, Tyrosyl-tRNA synthetase, putative (Trypanosoma cruzi (strain CL Brener)); experiment: Trypanosoma cruzi tyrosyl tRNA synthetase (TcYRS) SOP; assay type: functional; details: 30 µM
# [10] = target: Chromo domain-containing protein 1 (Saccharomyces cerevisiae (strain ATCC 204508 / S288c) (Baker's yeast)) (UniProt P32657); experiment: ScCHD-1 Enzyme Inhibition Assay; assay type: functional; details: 30 µM; further: in the data most compounds retested in dose-response had high values
# Chromo domain-containing protein 1 (Saccharomyces cerevisiae (strain ATCC 204508 / S288c) (Baker's yeast)), sequence (P32657 whole entry, the tested form may be a part): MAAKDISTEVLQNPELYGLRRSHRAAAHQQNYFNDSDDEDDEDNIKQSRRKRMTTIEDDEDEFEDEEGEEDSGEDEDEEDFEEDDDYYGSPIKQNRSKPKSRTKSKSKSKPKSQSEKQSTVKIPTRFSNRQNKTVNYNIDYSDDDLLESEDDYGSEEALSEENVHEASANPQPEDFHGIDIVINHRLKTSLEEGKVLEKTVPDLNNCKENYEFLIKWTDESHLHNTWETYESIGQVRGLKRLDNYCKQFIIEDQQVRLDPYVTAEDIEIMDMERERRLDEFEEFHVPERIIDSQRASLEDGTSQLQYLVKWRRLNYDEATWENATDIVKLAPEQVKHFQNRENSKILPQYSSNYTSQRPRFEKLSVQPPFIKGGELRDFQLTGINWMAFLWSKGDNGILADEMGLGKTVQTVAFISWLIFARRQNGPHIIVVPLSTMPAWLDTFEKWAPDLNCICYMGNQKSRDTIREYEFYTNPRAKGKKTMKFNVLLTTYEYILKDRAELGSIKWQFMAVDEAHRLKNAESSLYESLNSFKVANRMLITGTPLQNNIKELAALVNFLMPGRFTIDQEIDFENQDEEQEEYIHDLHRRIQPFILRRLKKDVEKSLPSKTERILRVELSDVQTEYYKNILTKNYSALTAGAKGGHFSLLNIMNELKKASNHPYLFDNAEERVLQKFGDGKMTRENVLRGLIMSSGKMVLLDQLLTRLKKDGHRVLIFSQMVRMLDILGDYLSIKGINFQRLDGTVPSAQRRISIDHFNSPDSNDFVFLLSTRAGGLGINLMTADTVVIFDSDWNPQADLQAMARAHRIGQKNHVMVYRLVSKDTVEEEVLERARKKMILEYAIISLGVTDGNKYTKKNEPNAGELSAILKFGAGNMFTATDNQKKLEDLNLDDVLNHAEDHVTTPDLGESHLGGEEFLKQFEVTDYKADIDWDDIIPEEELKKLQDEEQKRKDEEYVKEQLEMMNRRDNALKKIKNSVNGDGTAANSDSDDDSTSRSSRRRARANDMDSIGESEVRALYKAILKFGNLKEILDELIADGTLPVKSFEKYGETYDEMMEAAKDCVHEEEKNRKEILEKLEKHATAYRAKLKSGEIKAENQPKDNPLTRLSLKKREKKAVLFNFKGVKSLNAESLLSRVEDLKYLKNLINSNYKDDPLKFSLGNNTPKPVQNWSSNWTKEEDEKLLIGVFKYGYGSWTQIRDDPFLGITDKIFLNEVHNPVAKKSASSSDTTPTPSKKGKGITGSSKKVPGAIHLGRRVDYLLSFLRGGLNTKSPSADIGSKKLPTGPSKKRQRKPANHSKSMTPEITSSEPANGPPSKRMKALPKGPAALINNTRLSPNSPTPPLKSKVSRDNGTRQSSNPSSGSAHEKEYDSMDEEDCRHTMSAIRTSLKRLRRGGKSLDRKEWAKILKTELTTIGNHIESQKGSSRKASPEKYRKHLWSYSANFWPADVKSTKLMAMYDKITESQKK
# [11] = target: AMP-activated protein kinase, AMPK (Homo sapiens) (UniProt P54646+O43741+P54619+Q9UGJ0+Q9Y478+Q13131+Q9UGI9); experiment: AMP-dependent Kinase enzyme assay. An in vitro enzyme assay that detects ADP turnover that is directly proportional to AMPK activity. This uses naive AMPK that is activated during the assay with MK-8722; assay type: functional; details: 30 µM
# Protein translocase subunit SecA (Escherichia coli (strain K12)), sequence (P10408 whole entry): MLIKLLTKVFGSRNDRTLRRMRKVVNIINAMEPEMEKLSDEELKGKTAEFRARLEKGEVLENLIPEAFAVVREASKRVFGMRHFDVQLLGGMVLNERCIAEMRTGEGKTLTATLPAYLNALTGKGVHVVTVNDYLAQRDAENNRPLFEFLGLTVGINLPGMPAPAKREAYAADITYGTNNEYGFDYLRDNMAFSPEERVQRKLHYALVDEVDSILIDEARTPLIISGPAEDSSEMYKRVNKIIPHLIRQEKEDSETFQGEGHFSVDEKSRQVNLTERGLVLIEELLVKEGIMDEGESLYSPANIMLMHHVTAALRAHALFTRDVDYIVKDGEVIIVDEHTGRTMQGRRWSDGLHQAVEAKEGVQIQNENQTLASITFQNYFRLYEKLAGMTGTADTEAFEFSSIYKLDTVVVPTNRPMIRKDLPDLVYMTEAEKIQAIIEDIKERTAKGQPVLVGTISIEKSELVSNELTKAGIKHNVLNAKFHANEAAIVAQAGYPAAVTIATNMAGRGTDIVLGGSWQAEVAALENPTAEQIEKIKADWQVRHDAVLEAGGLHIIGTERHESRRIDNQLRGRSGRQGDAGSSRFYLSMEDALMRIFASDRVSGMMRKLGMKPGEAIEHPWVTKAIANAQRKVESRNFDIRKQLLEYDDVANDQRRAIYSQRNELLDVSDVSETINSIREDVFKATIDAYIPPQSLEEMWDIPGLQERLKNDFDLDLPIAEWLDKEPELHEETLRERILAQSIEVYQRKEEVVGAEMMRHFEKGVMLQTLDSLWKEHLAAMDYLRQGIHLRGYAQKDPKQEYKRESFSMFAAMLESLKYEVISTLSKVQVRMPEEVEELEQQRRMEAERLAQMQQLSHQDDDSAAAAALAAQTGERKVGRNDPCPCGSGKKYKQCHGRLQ
Compound,Percent Effect [1],Percent Effect [2],Percent Effect [3],Percent Effect [4],Percent Effect (Trypanosoma cruzi),Percent Effect [5],Percent Effect [6],Percent Effect (Homo sapiens),Percent Effect [7],Percent Effect [8],Percent Effect [9],Percent Effect [10],Percent Effect [11]
NC(=O)CN1CCCN(C(=O)Cc2ccc3c(c2)OCO3)CC1,-0.196%,5.33%,-1.81%,2.43%,-7.43%,3.55%,3.48%,12%,-21.4%,3.68%,10.3%,-7.19%,–
NC[C@H]1[C@H]2CN(Cc3ccccc3)C[C@@H]12,-1.98%,19.5%,-0.091%,2.06%,-0.938%,1.83%,7.81%,31%,-5.17%,4.83%,15%,-6.97%,–
c1ccc(N2CCCC3(CCN(Cc4cccs4)C3)C2)nc1 (stereo not given),-7.4%,16.9%,-1.46%,-2.35%,-2.81%,-0.913%,10.4%,17.3%,5.58%,1.93%,-2.5%,-9.64%,–
CC[C@H]1NCCC[C@]12CCC(=O)N2Cc1ccncc1,-3.12%,11.7%,0.865%,1.31%,0%,1.37%,-0.772%,-15%,-6.09%,5.8%,15%,-0.792%,–
C[C@H]1C(=O)NC[C@H]2CN(Cc3ccccc3)C[C@H]21,-1.35%,-1.3%,0.819%,-0.437%,1.5%,-0.457%,-1.12%,13.9%,5.59%,4.83%,0%,0.883%,–
O=C(c1ccsc1)N1CCN2C[C@H](OCc3cccnc3)C[C@H]2C1,-4.24%,10.7%,-1.78%,-1.36%,-4.53%,3.96%,11.5%,8.09%,1.7%,1.06%,-8.97%,-3.5%,8.09%
Cc1noc(C)c1CN1CCO[C@H]2CNC[C@H]21,-3.48%,9.09%,7.37%,-4.93%,-4.19%,-2.02%,20%,8.41%,2.96%,0.526%,7.69%,-4.21%,–
COc1cc(CNC(C)Cn2cccn2)cc(OC)c1OC (stereo not given),0.206%,18.2%,-3.28%,-6.87%,-7.3%,4.98%,2.87%,29.8%,-15.9%,7.77%,14.6%,-9.78%,0.589%
COCC1CC2(CCN(Cc3ccccn3)CC2)CN1C(C)C (stereo not given),-6.44%,6.49%,4.1%,6.75%,7.11%,-8.1%,7.5%,2.62%,-1.31%,3.68%,12.8%,2.02%,–
